This is an account of results in publication PMC4242493, “Sequence specificity incompletely defines the genome-wide occupancy of Myc”.

Over roughly 33,000 sequences, “normalized occupancy” has its median near 0.075; the highest 2% begin near 0.095. What follows is part of a selection rich in the highest values, with near analogues and random picks from the rest.

Chain of MaxL homodimer (P61244 whole entry): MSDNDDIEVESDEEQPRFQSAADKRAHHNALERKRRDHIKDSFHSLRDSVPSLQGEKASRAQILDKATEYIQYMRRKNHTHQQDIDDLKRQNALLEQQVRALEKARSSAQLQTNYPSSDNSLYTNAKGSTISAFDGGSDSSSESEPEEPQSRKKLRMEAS

The assay has as its target MaxL homodimer (Homo sapiens, UniProt P61244 1-160). The assay can be described thus: universal protein-binding microarray (PBM); PBS-based mixture, 10 nM His-tagged protein dimer, 2% milk, 200 ng/uL BSA, 50 ng/uL salmon testes DNA, 0.02% TX-100; detection with Alexa 488 anti-His antibody;; high values mean tight binding. The conditions noted are these: protein: recombinant; tags: C-terminal His-tag (pET21a); chain copies: 2; dsDNA, one strand shown. The method in brief:
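A His-tagged protein dimer at 10 nM was incubated on Agilent 4 x 44 K arrays of the 'all 10-mer' universal design, then labelled with 10 ng/μL fluorophore-conjugated anti-His antibody and scanned on a GenePix 4400A. A fluorescence intensity was assigned to each 8-mer. Binding occupancy is each such intensity normalised to that of the highest-ranked one.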
In the case of AGTATTAT, the binding signal was 0.0827 normalized occupancy.

With CGTATGCC, the binding signal was 0.0784 normalized occupancy.

In the case of ATGACATC, the binding signal was found to be 0.0827 normalized occupancy.

As to AACGTCCA, the binding signal amounted to 0.0778 normalized occupancy.

Turning to CACGAGTG, the binding signal is 0.0961 normalized occupancy.

Turning to AAGCATGG, the binding signal amounted to 0.11 normalized occupancy.

Consider ATGTTGTG, for which the binding signal is 0.0817 normalized occupancy.

Regarding ACACAGGC, the binding signal was determined as 0.0789 normalized occupancy.

In the case of ATGGGAGC, the binding signal was 0.0768 normalized occupancy.

Take ATGCGTGA: the binding signal was determined as 0.0965 normalized occupancy.

For AGCATAGG, the binding signal amounted to 0.0718 normalized occupancy.

For AAGACAGG, the binding signal was 0.0727 normalized occupancy.

On to ACAGCGTC, for which the binding signal was determined as 0.0731 normalized occupancy.

Regarding CCCATAAG, the binding signal worked out at 0.0856 normalized occupancy.

GCACGCCC: the binding signal worked out at 0.0848 normalized occupancy.

Take CACGCGAC: the binding signal was found to be 0.131 normalized occupancy.

For AACTGTAC, the binding signal is 0.0732 normalized occupancy.

For the sequence TGGCTAAA, the binding signal was determined as 0.074 normalized occupancy.

On to CTGGTCAC, for which the binding signal worked out at 0.0773 normalized occupancy.

For CAACGTAG, the binding signal came out at 0.0762 normalized occupancy.

For ATGAGAGC, the binding signal came out at 0.078 normalized occupancy.

Take AATGCATC: the binding signal was 0.0763 normalized occupancy.

Regarding CGTGACCC, the binding signal turned out to be 0.0843 normalized occupancy.

In the case of CAAGAGGG, the binding signal was 0.0744 normalized occupancy.

Consider AACGCGCG, for which the binding signal came to 0.0803 normalized occupancy.

Take AGAAACCC: the binding signal was 0.0744 normalized occupancy.

As to CCGCCACC, the binding signal worked out at 0.0762 normalized occupancy.

As for TCCCTCCA, the binding signal came to 0.075 normalized occupancy.

With CCTGGGAC, the binding signal is 0.0732 normalized occupancy.

Regarding GGGTGCAA, the binding signal came out at 0.0755 normalized occupancy.

AGCCCTCC: the binding signal turned out to be 0.0723 normalized occupancy.

As for ATACCTGC, the binding signal turned out to be 0.0811 normalized occupancy.

Consider ATATGCGA, for which the binding signal amounted to 0.0834 normalized occupancy.

Regarding TATGCCGA, the binding signal was 0.0757 normalized occupancy.

Consider ACGGCATG, for which the binding signal turned out to be 0.103 normalized occupancy.

AGGCGTCG: the binding signal amounted to 0.0733 normalized occupancy.

AACGCTAG: the binding signal amounted to 0.0726 normalized occupancy.

For GTCATGCA, the binding signal came out at 0.0869 normalized occupancy.

Regarding CACACACA, the binding signal amounted to 0.087 normalized occupancy.

For CGACCCAC, the binding signal stood at 0.0808 normalized occupancy.

For AATCTAAA, the binding signal came to 0.0727 normalized occupancy.

CATGTTTC: the binding signal came out at 0.0831 normalized occupancy.

Take GATGTGCC: the binding signal was found to be 0.0796 normalized occupancy.

With AAGTGTAT, the binding signal turned out to be 0.0806 normalized occupancy.

On to GTGTGCAA, for which the binding signal is 0.0818 normalized occupancy.

With GTTGAAGA, the binding signal came out at 0.082 normalized occupancy.

AGTGCATC: the binding signal was 0.0772 normalized occupancy.

For the sequence ACTCATGA, the binding signal stood at 0.0903 normalized occupancy.

In the case of ATAATACC, the binding signal worked out at 0.08 normalized occupancy.

As to TCAGCTGA, the binding signal worked out at 0.0752 normalized occupancy.

Take CCCATGAA: the binding signal is 0.0827 normalized occupancy.

With CACGCACG, the binding signal amounted to 0.096 normalized occupancy.

CGCATGTA: the binding signal stood at 0.105 normalized occupancy.

On to CAGGTGGG, for which the binding signal was found to be 0.101 normalized occupancy.

Turning to ACCATGAT, the binding signal turned out to be 0.084 normalized occupancy.

Regarding CCCATGTC, the binding signal was 0.0854 normalized occupancy.

Turning to CATGCGGG, the binding signal was determined as 0.121 normalized occupancy.

As to GTTTAGAA, the binding signal was 0.0757 normalized occupancy.

Regarding CCACATGG, the binding signal came out at 0.227 normalized occupancy.

In the case of GCTACCAA, the binding signal came to 0.0737 normalized occupancy.

For the sequence GAGGCCCC, the binding signal was 0.0733 normalized occupancy.

For the sequence CACGCGCA, the binding signal came out at 0.135 normalized occupancy.

Turning to ACGTGCTG, the binding signal was 0.0935 normalized occupancy.

CCCTGGAA: the binding signal came out at 0.0745 normalized occupancy.

Consider AAGCATTA, for which the binding signal came to 0.082 normalized occupancy.

In the case of ATTCTACC, the binding signal was 0.0801 normalized occupancy.

In the case of CGCACGAG, the binding signal came out at 0.107 normalized occupancy.

For GATGCACA, the binding signal came out at 0.0921 normalized occupancy.

In the case of AATTCGAG, the binding signal came to 0.0732 normalized occupancy.

For ACGTATTA, the binding signal came to 0.0818 normalized occupancy.

Turning to ACTCATGG, the binding signal was determined as 0.0945 normalized occupancy.

With ACCTGCGT, the binding signal worked out at 0.0757 normalized occupancy.

Consider ATAGCGTG, for which the binding signal was 0.104 normalized occupancy.

For the sequence AAACAGTG, the binding signal is 0.0728 normalized occupancy.

For ATAGCATA, the binding signal came to 0.0872 normalized occupancy.

For the sequence CAGCGGTA, the binding signal turned out to be 0.0751 normalized occupancy.

Consider TATGCTGA, for which the binding signal came to 0.0773 normalized occupancy.

As for AGTAACTC, the binding signal came to 0.0742 normalized occupancy.

Regarding AACACGCC, the binding signal is 0.0909 normalized occupancy.

GTGCCTTA: the binding signal is 0.0789 normalized occupancy.

With GTCAAGGA, the binding signal is 0.0749 normalized occupancy.

With GCGAACTA, the binding signal stood at 0.0739 normalized occupancy.

For the sequence CCACGCTC, the binding signal is 0.0965 normalized occupancy.

As for ATCCACGG, the binding signal is 0.0796 normalized occupancy.

As to GGTGCAAA, the binding signal turned out to be 0.0755 normalized occupancy.

Regarding ACGTGGAT, the binding signal came to 0.104 normalized occupancy.

In the case of ACATGCCC, the binding signal amounted to 0.099 normalized occupancy.

With AATGCTAC, the binding signal was found to be 0.0772 normalized occupancy.

For the sequence AGACGTGA, the binding signal stood at 0.0821 normalized occupancy.

As for CACACGAG, the binding signal turned out to be 0.0978 normalized occupancy.

In the case of GTCCTCAC, the binding signal was found to be 0.0765 normalized occupancy.

On to ATGGGTAG, for which the binding signal turned out to be 0.0856 normalized occupancy.

On to CCCACGAA, for which the binding signal was determined as 0.0758 normalized occupancy.

Consider CACGCGAG, for which the binding signal is 0.111 normalized occupancy.

Turning to CATGCTAC, the binding signal was determined as 0.0953 normalized occupancy.

Consider AACATGAC, for which the binding signal worked out at 0.0831 normalized occupancy.

Take ACGTCTAA: the binding signal amounted to 0.0724 normalized occupancy.

As for CATATTGA, the binding signal was found to be 0.0806 normalized occupancy.

In the case of ACATAAGA, the binding signal came out at 0.0789 normalized occupancy.

Consider TAGGAAAA, for which the binding signal is 0.0729 normalized occupancy.

For ACCGCGTA, the binding signal turned out to be 0.0727 normalized occupancy.

On to AACCACGT, for which the binding signal came out at 0.123 normalized occupancy.

As for CTTTTGGA, the binding signal turned out to be 0.0744 normalized occupancy.

Regarding AGGCATTG, the binding signal came out at 0.0775 normalized occupancy.

As for ATACTGGC, the binding signal was found to be 0.0812 normalized occupancy.

Turning to CAATGCCG, the binding signal worked out at 0.0728 normalized occupancy.

Consider ATGCGAGG, for which the binding signal was determined as 0.0841 normalized occupancy.

With GAGCATAC, the binding signal amounted to 0.0789 normalized occupancy.

Take ATAACGCC: the binding signal stood at 0.0792 normalized occupancy.

Take AACAGGAT: the binding signal worked out at 0.0759 normalized occupancy.

Consider ATAACATA, for which the binding signal worked out at 0.0882 normalized occupancy.
